Epigenetic mod: derepresses silenced GFP locus in mouse C127i cells. mouse C127i GFP locus derepression, cytometry, 30 h. Potency, µM (top dose mostly 46.1 µM), for inactives: top-dose GFP derepression (activation). 68,000 tested, 0.09% active. AID 597; further: % of control where 0% means no effect
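Locus derepression in mouse mammary C127i cells whose integrated CMV-GFP reporter is normally silent; GFP expression after 30 h compound treatment was quantified by counting fluorescent cells.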
CRE-bla Fsk: alters forskolin-stimulated CRE reporter signaling in CHO cells; CHO CRE-bla reporter (cAMP response element driving beta-lactamase), forskolin EC10, beta-lactamase ratio; Potency, µM (titrated, usually from 38.2 µM), for inactives: top-dose activity change, negative = inhibition, hits mostly activators; 71,000 tested, 2.5% active; AID 662; active means well fitted activation curve with a large enough effect in the signal ratio, with a control signal flat, not every such curve was filed as active; inconclusive means small, poorly fitted or top-dose-only effect, or effect the other way, or a change in a side signal; the % refers to the signal ratio; further: potency means the concentration at half of the fitted maximal effect; % of control where 0% means no effect
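Modulation of forskolin signalling: compounds in titration series added with EC10 NKH 477 to CHO cells carrying a CRE-driven beta-lactamase reporter, 3 h, 37C. CCF4 FRET ratio (460/530 nm, ex 405 nm) gives %activity and AC50.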
Peg3 imprint: inducers of genomic imprint erasure in mouse ES cells | 110,000 tested, 0.02% active | Potency, µM (titrated, usually from 60.7 µM), for the others: at the top dose activity change, positive = activation, most hits filed as activators | AID 1948 | mouse ES Peg3-LacZ reporter, beta-gal luminescence, 40 h; further: potency means the concentration at half of the fitted maximal effect
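Imprint erasure is scored as LacZ activity from the silenced maternal Peg3 allele in feeder-free female ES cells cultured 40 h with LIF. Luminescence is normalized to in-plate negative controls and fitted to the Hill equation.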
IkB sig inh: inhibitors of IkB signaling in ABC-DLBCL cells; Potency, µM (doses to about 57.1 µM), inactives show top-dose IkBa stabilization activation; 110,000 tested, 0.04% active; ABC-DLBCL IkBa-CBG/CBR dual luciferase ratio, 4 h; response scale: scaled: untreated 0%, proteasome inhibitor 100%; active means well fitted curve in the direction sought with a large enough effect in the signal ratio, not every such curve was filed as active; inconclusive means small, poorly fitted or top-dose-only effect, or a change in a side signal; the % refers to the signal ratio;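 further: potency means the concentration at half of the fitted maximal effect; the direction sought is a rising ratio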
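In this assay, an IκBα–CBG68 fusion accumulates when IKK-driven degradation is blocked; native CBR normalizes for cell number. OCI-Ly3 cells were treated 4 h with compound and doxycycline, then green and red light read after Chroma-Glo addition.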
HBB splicing: modulators of hemoglobin beta chain splicing; 65,000 tested, 0.06% active; Potency, µM (doses to about 46.1 µM), for inactives: at the highest dose activation, hits mostly activators; HBB splicing reporter cell assay, activation; EGFP reporter with mutant IVS2-654 intron; response scale: normalised to 500 nM splice-correcting PNA; further: potency means the concentration at half of the fitted maximal effect; 0% is about no effect
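Compounds were applied for 2 days to HeLa EGFP-654 cells, 500/well in Optimem with 2% FCS. The reporter's EGFP is disrupted by mis-splicing of beta-globin intron IVS2-654. Readout: summed well GFP fluorescence from 488 nm laser scanning; reference was 500 nM antisense […] 654 PNA.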
* hit, by the source's call; [ ] = dose if it differs, or a comment. Many of the other results were omitted from the sample, so hits are more common in it than they were. Unless noted, the call rests on the fitted dose curve; in most records, active means well fitted curve in the direction sought with a large enough effect; inconclusive means small, poorly fitted or top-dose-only effect, or another doubt; inactive means no such curve, though single readings can be large; an effect the other way counts as inactive or inconclusive.

`O=C(Nc1ccc2c(c1)OCO2)c1cnn2c(C(F)(F)F)cc(-c3ccco3)nc12` gave Epigenetic mod 2%, CRE-bla Fsk 5µM*, Peg3 imprint -4%, IkB sig inh -1% and HBB splicing 4%.
For COc1ccccc1NC(=O)C1=C(C)Nc2nc(SCc3ccccc3)nn2C1c1cccs1 (centres undefined) the results were Peg3 imprint -14%[10.9 µM] and IkB sig inh inconclusive.
CCN1CCN(C(c2ccc(F)cc2)c2c(O)cc(C)n(CCOC)c2=O)CC1 (centres undefined) was read as Peg3 imprint -13%[10.9 µM] and IkB sig inh 2%.
Screening C=Cc1ccc(CSc2nc(-c3ccc(OC)cc3)nc3c2Cc2c(CO)cnc(C)c2O3)cc1 returned Peg3 imprint -12%[10.9 µM] and IkB sig inh -1%.
Screening CCCn1c(=N)c(C(=O)NCC2CCCO2)cc2c(=O)n3cccc(C)c3nc21 (centres undefined) returned Epigenetic mod 0%, CRE-bla Fsk 13µM*, Peg3 imprint 4%, IkB sig inh 0% and HBB splicing -1%.
For COc1cc2cc(C(=O)Nc3ccccc3)c(N)nc2cc1OC the results were Epigenetic mod -2%, CRE-bla Fsk 3.2µM*, Peg3 imprint -6%, IkB sig inh inconclusive and HBB splicing 0%[57.5 µM].
`COCCn1c(=O)c(-c2ccc(OC)cc2)nc2cnc(Nc3ccccc3)nc21` gave Epigenetic mod -2%[9.22 µM], CRE-bla Fsk 0.32µM*, IkB sig inh -1%[11.4 µM] and HBB splicing 3%.
Screening COc1ccc(-c2nn(C)c(=O)c3ccccc23)cc1NC(=O)Cn1nc(C)c2ccccc2c1=O returned Epigenetic mod -3%, CRE-bla Fsk inconclusive, Peg3 imprint -32%, IkB sig inh inconclusive and HBB splicing 1%.
Screening Cc1nc2oc3c(NCc4ccccc4)ncnc3c2c2c1COC(C)(C)C2 returned Epigenetic mod -2%, CRE-bla Fsk 5µM*, Peg3 imprint -2%, IkB sig inh -2% and HBB splicing -2%[57.5 µM].
Screening CCCCN(CC)C(=O)CSc1nc2n[nH]c(C)c2c(=N)n1-c1cccc(OC)c1 returned Peg3 imprint -4%[10.9 µM] and IkB sig inh 0%.
For Cn1c(=O)c(-c2ccccc2)nc2cnc(Nc3ccccc3)nc21 the results were Epigenetic mod -5%[9.22 µM], CRE-bla Fsk inconclusive, Peg3 imprint -4%, IkB sig inh -6%[11.4 µM] and HBB splicing -2%.
Screening CC1(C)Cc2c(C#N)c(NC3CCCCC3)nc(-c3ccco3)c2CO1 returned CRE-bla Fsk 3.2µM*, Peg3 imprint 1%, IkB sig inh 3% and HBB splicing 0%.
COc1ccc(NC(=O)CSc2c(C(C)C)cnc3c2c(=O)n(C)c(=O)n3C)c(OC)c1 was read as Peg3 imprint -8%[10.9 µM] and IkB sig inh 1%.
c1cncc(CNc2nc(-c3ccc4c(c3)OCO4)nc3ccccc23)c1 was read as Epigenetic mod 2%[9.22 µM], CRE-bla Fsk 13µM*, Peg3 imprint inconclusive, IkB sig inh 0%[11.4 µM] and HBB splicing 1%.
`OC1CCCN(c2c3c(nc4cc(-c5cccc(Cl)c5)nn24)CCC3)C1` (centres undefined) gave Epigenetic mod 4%, CRE-bla Fsk inconclusive, Peg3 imprint -12%, IkB sig inh -3% and HBB splicing 2%.
Screening CCCCN(C)CCCNC(=O)Cn1ncc2c3ccccc3n(Cc3ccccc3F)c2c1=O returned Peg3 imprint -6%[10.9 µM] and IkB sig inh 0%.
Screening COc1ccc(CNc2ncncc2-c2ccc3c(c2)OCO3)c(OC)c1 returned Epigenetic mod 8%[9.22 µM], CRE-bla Fsk 3.2µM*, Peg3 imprint -13%, IkB sig inh 1%[11.4 µM] and HBB splicing 1%.
Screening C=CCn1c(=N)c(C(=O)NCCCOC)cc2c(=O)n3cccc(C)c3nc21 returned Epigenetic mod 9%, CRE-bla Fsk 13µM*, Peg3 imprint -7%, IkB sig inh -4% and HBB splicing -3%.
Screening Cc1cccn2c(=O)c3cc(C(=O)NCCN4CCOCC4)c(=N)n(CCc4ccccc4)c3nc12 returned Epigenetic mod 7%, CRE-bla Fsk 13µM*, Peg3 imprint 7%, IkB sig inh 2% and HBB splicing 1%[9.22 µM].
Cc1ccc(C)c(NC(=O)CN2CCSc3ccc(S(=O)(=O)N4CCCC4)cc32)c1 was read as Peg3 imprint -15%[10.9 µM] and IkB sig inh 0%.
`CC(C)c1nn2c(=O)cc(COC(=O)c3cccc(NC(=O)c4ccccc4F)c3)nc2s1` gave Peg3 imprint -6%[10.9 µM] and IkB sig inh inconclusive.
`COc1ccc(-n2c(=O)c(-c3cccs3)nc3cnc(Nc4cccc(OC)c4)nc32)cc1` gave Epigenetic mod 3.2µM*, CRE-bla Fsk inconclusive, IkB sig inh -4%[11.4 µM] and HBB splicing 10µM*.
For COc1ccc(NC(=O)c2cnn3c(C(F)(F)F)cc(-c4ccco4)nc23)cc1OC the results were Epigenetic mod 0%, CRE-bla Fsk inconclusive, Peg3 imprint 3%, IkB sig inh -1% and HBB splicing 3%[0.0738 µM].
C=CCSc1nc2c(c(=O)[nH]c(=O)n2C)n1Cc1ccc(C)cc1 was read as CRE-bla Fsk 2.5µM*, Peg3 imprint -13%, IkB sig inh -2% and HBB splicing -1%.
`CCOC(=O)c1cc2c(=O)n3ccccc3nc2n(CCOC)c1=NC(=O)C(C)(C)C` gave Epigenetic mod -1%, CRE-bla Fsk 10µM*, Peg3 imprint 3%, IkB sig inh 1% and HBB splicing -1%.
`COCCCn1c(=NC(=O)c2ccc3c(c2)OCO3)c(C#N)cc2c(=O)n3cccc(C)c3nc21` gave Epigenetic mod -3%, CRE-bla Fsk inconclusive, Peg3 imprint 9%, IkB sig inh -1% and HBB splicing 2%[1.84 µM].
COc1cc(CN(C(=O)c2ccc(C)cc2)c2ccccn2)cc(OC)c1OC was read as Peg3 imprint -12%[10.9 µM] and IkB sig inh inconclusive.
O=C(Cn1ncc2c3ccccc3n(Cc3cccc(Cl)c3)c2c1=O)N1CCCCCC1 was read as Peg3 imprint -15%[10.9 µM] and IkB sig inh inconclusive.
Screening CCCCNC(=O)CSc1nnc(C)c2c(C)n(-c3ccccc3)nc12 returned Peg3 imprint 11%[10.9 µM] and IkB sig inh inconclusive.
`Cc1noc(C)c1CSc1nc2ccccc2c(=O)n1-c1ccccc1` gave Epigenetic mod -2%, CRE-bla Fsk 10µM*, Peg3 imprint -18%, IkB sig inh inconclusive and HBB splicing 1%.
For COc1cc(-c2nc(-c3ccc(Br)o3)no2)cc(OC)c1OC the results were CRE-bla Fsk 2.5µM*, Peg3 imprint -7%, IkB sig inh 0% and HBB splicing 0%.
Screening CCc1nc2oc(C(=O)c3ccccc3)c(N)c2c2c1COC(C)(C)C2 returned Epigenetic mod -2%, CRE-bla Fsk inconclusive, Peg3 imprint 5%, IkB sig inh -1% and HBB splicing -2%[0.0738 µM].

Compound activity as filed in PubChem.
